Data published in PubChem BioAssay (NCI).
Compounds without any hit were thinned out: in the full panel of roughly 83,000, 20% have a hit.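 Treatment: one concentration, 48 hours, 96-well format. Scoring: percent growth, with anything below 10 considered active.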 Values without a mark were called inactive. Activity calls are given as the source filed them.

Key:
Experiment in all cases: NCI-60 one-dose screen, 48 h (100 = growth as untreated, 0 = no growth, -100 = all killed)
Settings in all cases: 10 µM unless noted
HCT-15 colon = tested on: HCT-15 colon
HT29 colon = tested on: HT29 colon
SNB-75 CNS = tested on: SNB-75 CNS
SNB-19 CNS = tested on: SNB-19 CNS
U251 CNS = tested on: U251 CNS
PC-3 prostate = tested on: PC-3 prostate
UACC-62 melanoma = tested on: UACC-62 melanoma
LOX IMVI melanoma = tested on: LOX IMVI melanoma
SK-MEL-28 melanoma = tested on: SK-MEL-28 melanoma
EKVX NSCLC = tested on: EKVX NSCLC
SN12C renal = tested on: SN12C renal
UO-31 renal = tested on: UO-31 renal
TK-10 renal = tested on: TK-10 renal
ACHN renal = tested on: ACHN renal
CAKI-1 renal = tested on: CAKI-1 renal
A498 renal = tested on: A498 renal
CCRF-CEM leukemia = tested on: CCRF-CEM leukemia
MOLT-4 leukemia = tested on: MOLT-4 leukemia
SK-MEL-2 melanoma = tested on: SK-MEL-2 melanoma

Compound	growth (HCT-15 colon) [%]	growth (HT29 colon)	growth (SNB-75 CNS)	growth (SNB-19 CNS)	growth (U251 CNS)	growth (PC-3 prostate)	growth (UACC-62 melanoma)	growth (LOX IMVI melanoma)	growth (SK-MEL-28 melanoma)	growth (EKVX NSCLC)	growth (SN12C renal)	growth (UO-31 renal)	growth (TK-10 renal) [%]	growth (ACHN renal) [%]	growth (CAKI-1 renal)	growth (A498 renal)	growth (CCRF-CEM leukemia)	growth (MOLT-4 leukemia) [%]	growth (SK-MEL-2 melanoma) [%]
CC1CCNC(C)C1 (stereo not given)	108	110%	86.5%	114%	108%	90.3%	102%	100%	115%	107%	103%	93.2%	109	106	101%	106%	94.4%	116	
O=C(C(=O)c1ccc2c(c1)OCO2)c1ccc2c(c1)OCO2	110	103%	90.3%	104%	103%	100%	105%		110%	124%	107%	100%	105	111	107%	98.1%	95.6%	117	112
Cc1c(/C=C/[N+](=O)[O-])ccc2c1[nH]c1ccccc12	81.3	96.5%	107%	100%	73.7%	95.5%	81%		113%	98.6%	99.7%	94.3%	93.2	111	102%	83.6%	87%	94.9	93.5
C#CC(F)(F)[C@]1(O)CC[C@H]2[C@@H]3CCC4=CC(=O)CCC4=C3[C@@H](c3ccc(C(C)=O)cc3)C[C@@]21C	89.6	1.5% (active)	73.7%	95.6%	75.5%	37%		48.9%	107%	-60.6% (active)	89.3%	-75% (active)	114	87.8	-31.9% (active)	79%	-55.5% (active)	35.6	99.4
O=C(COc1ccc(-c2nc3cc(Cl)c(Cl)cc3[nH]2)cc1)N=Nc1c(O)[nH]c2ccccc12	79.4	4.49% (active)	-73.8% (active)	-35.9% (active)	-86.3% (active)	-50.6% (active)	1.75% (active)	6.14% (active)	-49.1% (active)		-27.1% (active)	99.7%	22.8	25.6	38.5%	-1.56% (active)	16.1%	27	14.6
